Data on 16 compounds can be found in PubChem BioAssay (NCATS).

The nature of assay [1]: qHTS drug screen for cell cycle checkpoint inhibitors in PARPi-resistant BRCA-mutant ovarian cancer cell lines. (AID 1963452; calls by dose curve). The note with it: PEO1/OlaR viability, CellTiter-Glo luminescence, 96 h, stronger effect = lower value. Summed up: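 PEO1, PEO4 and PEO1/OlaR ovarian cancer cells, 600 per well, exposed 96 h at 37C to a dilution series. Viability read by CellTiter-Glo luminescence, normalized to DMSO and empty wells; activity summarized as Z-AUC.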
Background: Quantitative high-throughput screening tests each substance at several concentrations.

The nature of assay [2]: KB-8-5-11 P-gp reporter qHTS against the NCATS DSHEA and TCM libraries (AID 1919977). Note: 0% is about no effect. Particulars: KB-8-5-11 cells; series mostly up to 26.1 µM. A digest of the protocol:
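P-gp-overexpressing KB-8-5-11 cells were screened in colchicine-free medium at 500 cells/well, as a titration series. Cells were exposed for 72 h at 37C. Viability was read by CellTiter-Glo luminescence after 30 min at room temperature.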

The nature of assay [3]: qHTS for identification of novel therapeutic agents for treatment of microphthalmiaassociated transcription factor (MiT) renal cell carcinoma (RCC) (AID 1963991; calls by dose curve; note: potency is the fitted concentration of half-maximal effect;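 for z-score: curves scaled with 100% = DMSO viability and 0% = empty wells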). Particulars: CellTiter-Glo, 48 h; for z-score: stronger effect = lower value. A digest of the protocol:
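UOK109/UOK124/UOK145 (TFE3 fusions, three partners); 500 cells/well; MIPE v4.0, 1912 cpds, 11 conc.; 48 h, 37 C; CellTiter-Glo, 15 min RT; lum. Norm.: DMSO 100%, empty 0%.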

Assay [4] has as its system AA1029. Briefly: qHTS profiling for inhibitors of Plasmodium falciparum proliferation (AID 504749). Note: nearly all actives have a fitted effect of over 60% in size. Note: potency is the fitted concentration of half-maximal effect. The note with it: P. falciparum in erythrocytes, SYBR Green DNA, 72 h; series mostly up to 28.7 µM. Summed up:
(§1)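 P. falciparum-infected erythrocytes (0.3% parasitemia, 2.5% hematocrit) incubated with compound 72 h at 37 C, 5% CO2. Parasite DNA detected by SYBR Green after lysis, overnight at room temperature; normalised to 0.29 uM artemisinin and DMSO.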

Assay [5] has as its system ATS189. The assay is described as above. The note with it: P. falciparum in erythrocytes, SYBR Green DNA, 72 h; series mostly up to 28.7 µM. A digest of the protocol:
as §1

For assay [6], the system named is CP185. The description is as above. Particulars: P. falciparum in erythrocytes, SYBR Green DNA, 72 h; series mostly up to 28.7 µM. A digest of the protocol: as §1
The subject of assay [7] is CP191. Described as above. Particulars: P. falciparum in erythrocytes, SYBR Green DNA, 72 h; series mostly up to 28.7 µM. A digest of the protocol:
as §1

The test system of assay [8] is CP192. The assay is described as above. The note with it: P. falciparum in erythrocytes, SYBR Green DNA, 72 h; series mostly up to 28.7 µM. Summed up: as §1
For assay [9], the system named is CP194. The assay is described as above. The note with it: P. falciparum in erythrocytes, SYBR Green DNA, 72 h; series mostly up to 28.7 µM. Summed up:
as §1

In assay [10] the test system is CP201. The assay is described as above. Particulars: P. falciparum in erythrocytes, SYBR Green DNA, 72 h; series mostly up to 28.7 µM. Summed up:
as §1

The test system of assay [11] is CP211. The description is as above. Particulars: P. falciparum in erythrocytes, SYBR Green DNA, 72 h; series mostly up to 28.7 µM. Summed up: as §1
Assay [12] concerns CP217. The description is as above. The note with it: P. falciparum in erythrocytes, SYBR Green DNA, 72 h; series mostly up to 28.7 µM. Summed up:
as §1

Assay [13] has as its system 7G8. The description is as above. Particulars: P. falciparum in erythrocytes, SYBR Green DNA, 72 h; series mostly up to 28.7 µM. Summed up: as §1
Assay [14] concerns ATS95. The assay is described as above. The note with it: P. falciparum in erythrocytes, SYBR Green DNA, 72 h; series mostly up to 28.7 µM. A digest of the protocol:
as §1

Assay [15] concerns CP215. The assay is described as above. The note with it: P. falciparum in erythrocytes, SYBR Green DNA, 72 h; series mostly up to 28.7 µM. A digest of the protocol:
as §1

Where [16] appears, read: measured here: PEO1 parental Z-AUC.
Where [17] appears, read: TFE3-RCC UOK109 viability, measured here: UOK109 Z-AUC.
The mark [18] stands for this setting: TFE3-RCC viability, measured here: UOK124 Z-AUC.
The mark [19] stands for this setting: TFE3-RCC viability, measured here: UOK145 Z-AUC.

Records with an inconclusive call do not appear. Calls of active or inactive are those of the source. Unless noted, calls come from the whole dose curve; as a rule, active = well fitted curve in the direction sought with a large enough effect; inconclusive = small, poorly fitted or top-dose-only effect, or another doubt; inactive = no such curve, though single readings can be large; an effect the other way counts as inactive or inconclusive.

For `Cc1c(C(=O)Nc2cccc(C(F)(F)F)c2)cc(-c2ccccc2)n1CCCN1CCOCC1`, the Z-AUC was -1.03 (inactive) in assay [1], -0.727 in [1] (setting [16]) and -1.05 in assay [1] (measured here: PEO4 Z-AUC).

Regarding `O=c1cccc2n1CC1CNC[C@H]2C1`, the values for the Z-AUC in assay [1], in [1] (setting [16]) and in [1] (measured here: PEO4 Z-AUC) were 1.36 (inactive), 1.98 and 1.69, respectively.

Regarding `CC(=O)Nc1ccc(OC[C@](C)(O)C(=O)Nc2ccc([N+](=O)[O-])c(C(F)(F)F)c2)cc1`, the Z-AUC was -0.618 (inactive) in [1], -0.737 in assay [1] (setting [16]) and -0.359 in [1] (measured here: PEO4 Z-AUC).

Take `CCOC(=O)c1c(C(C#N)=CN)c2ccc(Cl)c(Cl)c2n1C`: the figures for the Z-AUC in [1], in assay [1] (setting [16]) and in assay [1] (measured here: PEO4 Z-AUC) were 0.895 (inactive), 0.557 and 0.414, respectively.

As to `CCCCCC[C@H]1C(=O)O[C@H](C)[C@H](NC(=O)c2cccc(NC=O)c2O)C(=O)O[C@@H](C)[C@@H]1OC(=O)CC(C)C`, the Z-AUC in [1] was -1.4 (inactive); in assay [1] (setting [16]) it was -1.96; in assay [1] (measured here: PEO4 Z-AUC) it was -1.72.

Regarding `O=c1[nH]c2ccccc2n1C1CCN(Cc2ccc(-c3[nH]c4cc5ncnc5cc4nc3-c3ccccc3)cc2)CC1`, the Z-AUC in assay [1] is -0.823 (inactive); in assay [1] (setting [16]), -0.392; in [1] (measured here: PEO4 Z-AUC), -0.582.

`CCN(CC)C(=O)c1ccc(C2=CC3(CCNCC3)Oc3cccc(O)c32)cc1`: the Z-AUC is -0.151 (inactive) in assay [1], 0.834 in assay [1] (setting [16]) and 0.745 in assay [1] (measured here: PEO4 Z-AUC).

`O=C(O)c1ccccc1O`: the result in assay [2] was inactive.

As for `CN(C)[C@@H]1C(=O)C(C(N)=O)=C(O)[C@@]2(O)C(=O)C3=C(O)c4c(O)cccc4[C@@](C)(O)[C@H]3[C@H](O)[C@@H]12`, the figures for the Z-AUC in assay [1], in assay [1] (setting [16]) and in assay [1] (measured here: PEO4 Z-AUC) were -0.415 (inactive), -0.31 and 0.0838, respectively. The z-score was 2.05 in [3] (setting [17]), 0.404 in assay [3] (setting [18]) and 0.671 in assay [3] (setting [19]). Moreover, the Potency entry in assay [4], in assay [5], in assay [6], in assay [7], in assay [8] and in assay [9] was “inactive” in each case. For the same compound, the Potency result in [11] and in [12] was “inactive” throughout. Further, the result in [10] was inactive.

Turning to `CN(C)NC(=O)CCC(=O)O`, the values for the Z-AUC in assay [1], in assay [1] (setting [16]) and in assay [1] (measured here: PEO4 Z-AUC) were 1.04 (inactive), 0.492 and 0.93, respectively. Moreover, the z-score in [3] (setting [17]) was 0.632; in assay [3] (setting [18]) it was 0.666; in assay [3] (setting [19]), -0.178.

As for `CC(=CCCC1=CCC(C2=CC(=O)OC2O)OC1O)CCC1=C(C)CCCC1(C)C` (stereo unspecified), the z-score was 0.667 in assay [3] (setting [17]), 0.534 in assay [3] (setting [18]) and -0.0671 in assay [3] (setting [19]).

For the compound `CC[C@@H](C(N)=O)N1CCCC1=O`, the values for the Z-AUC in [1], in [1] (setting [16]) and in assay [1] (measured here: PEO4 Z-AUC) were -0.418 (inactive), -0.901 and -0.237, respectively. For the same compound, the values for the z-score in assay [3] (setting [17]), in [3] (setting [18]) and in [3] (setting [19]) were 1.12, 0.779 and 0.655, respectively.

Turning to `Cc1ccccc1-n1c(Cn2ncc3c(N)ncnc32)nc2cccc(C)c2c1=O`, the Z-AUC in [1] was -0.794 (inactive); in [1] (setting [16]), -0.62; in assay [1] (measured here: PEO4 Z-AUC) it was -0.742. Moreover, in assay [3] (TFE3-RCC UOK109 viability), the Potency was 52.6 nM (active). In addition, the figures for the z-score in [3] (setting [17]), in [3] (setting [18]) and in assay [3] (setting [19]) were -1.3, -1.03 and -1.02, respectively.

For the compound `Cc1ccccc1-n1c(Cn2cnc3c(N)ncnc32)nc2cccc(C)c2c1=O`, the results for the Z-AUC in [1], in assay [1] (setting [16]) and in assay [1] (measured here: PEO4 Z-AUC) were -0.47 (inactive), 0.542 and 0.532, respectively. In addition, the Potency in assay [3] (TFE3-RCC UOK109 viability) is 235 nM (active). For the same compound, the z-score in [3] (setting [17]) was -2.22; in [3] (setting [18]) it was -1.13; in assay [3] (setting [19]) it was -1.88.

Take `O=c1[nH]c2ccc(Cl)cc2c(N[C@@H]2CN3CCC2CC3)c1-c1nc2ccccc2[nH]1`: the figures for the Z-AUC in [1], in assay [1] (setting [16]) and in assay [1] (measured here: PEO4 Z-AUC) were -1.21 (inactive), -1.35 and -1.24, respectively. Also, in assay [3] (TFE3-RCC UOK109 viability), the Potency was 3720 nM (active). The z-score was -0.938 in [3] (setting [17]), -2.71 in [3] (setting [18]) and -1.04 in assay [3] (setting [19]).

For the compound `NC1=NC(=O)N2CC12` (stereo unspecified), the Z-AUC is -1.19 (inactive) in assay [1], -0.747 in assay [1] (setting [16]) and -0.506 in [1] (measured here: PEO4 Z-AUC). The z-score in [3] (setting [17]) came to 0.952; in [3] (setting [18]) it was 1.24; in assay [3] (setting [19]), 1.15. Further, in assay [13], the Potency was 10 µM (active). Besides, the Potency result in assay [5], in [14], in assay [7], in assay [8] and in [15] was “inactive” throughout. Besides, the outcome in [10] was inactive.
